Most compounds without a hit are left out; they make up all but 6.5% or so of the library.
HT1080 IDH1KD tx = HT-1080 IDH1 knockdown cell toxicity (counter line). Potency, µM (titrated, usually from 46.1 µM), for the others: at the highest dose activity, negative = toxicity, hits mostly cytotoxic. AID 686971. HT-1080 IDH1 knockdown viability, ATP luminescence, 48 h. 360,000 tested, 2% active;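 further: potency means the concentration at half of the fitted maximal effect; 0% = DMSO wells and -100% = cell-free medium wells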
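Luminescent ATP read-out (CellTiter-Glo, 10 min at room temperature) after 48 h compound exposure at 37 °C gave viability of IDH1-knockdown HT-1080 cells. Activity was normalised to DMSO and cell-free wells, then fitted as concentration-response curves.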
HepG2 viability = counter-screen for TGF-b inhibitors: cytotoxicity in HepG2 cells; HepG2 CAGA-GFP viability, ATP luminescence, 18 h; Potency, µM (top dose mostly 46.1 µM), for the others: at the top dose activity change, negative = cytotoxicity, actives largely listed as cytotoxic; 410,000 tested, 0.76% active; further: potency means the concentration at half of the fitted maximal effect
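HepG2 CAGA-GFP cells (1000/well, DMEM with 1% FBS) received compound, then TGF-beta at 500 pg/mL final, and were incubated 18 hours at 37 degrees C. Viability was read by CellTiter-Glo luminescence. Media-only wells were set as complete cell-killing and DMSO as no toxicity.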
HT1080NT lethal = kills 2HG-producing HT-1080-NT fibrosarcoma cells; 360,000 tested, 1.6% active; HT-1080-NT fibrosarcoma viability, CellTiter-Glo ATP luminescence, 48 h; AID 686970; Potency, µM (series often up to 46.1 µM), inactives show at the highest dose activity, negative = less viability, most hits filed as cytotoxic;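 further: NT is the 2HG producing partner of a matched IDH1 knockdown line; potency means the concentration at half of the fitted maximal effect; 0% = DMSO-treated cells and -100% = media-only wells without cells; nearly all actives have a fitted effect of over 55% in size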
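Fibrosarcoma NT cells, 750 per well in 5% FBS RPMI, were exposed to compound for 48 hours. Viability: CellTiter-Glo luminescence.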
Giardia kill = Giardia lamblia killing; Giardia lamblia trophozoite viability; activity change, % at 7.66 µM, hits read low; 340,000 tested, 0.15% active; AID 540267; in the data active means activity change below about -80%; inconclusive means between about -30% and that limit;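 further: parasites exposed to compound for two days anaerobically before the ATP read; on the % scale 0 is the no-effect control and ±100 the full control effect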
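Giardia lamblia trophozoites (100 cells/well) were incubated with compounds for 48 h at 37 deg C under anaerobic conditions. Viability was read as ATP content by one-step luminescence after 15-30 min at room temperature.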
TGFb inhibitor = inhibitors of TGF-b signaling. 410,000 tested, 1.2% active. Potency, µM (highest dose often 46.1 µM), for inactives: at the top dose activity, negative = inhibition, usual class: inhibitors. HepG2 CAGA-GFP TGF-b/SMAD3 reporter, GFP fluorescence, 18 h; TGF-beta stimulated, 500 pg/mL final; further: potency means the concentration at half of the fitted maximal effect; on the % scale 0 is the no-effect control and ±100 the full control effect; nearly all actives have a fitted effect of over 65% in size
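Cell-based qHTS in HEPG2 carrying a CAGA-GFP Smad reporter; compounds added before 500 pg/mL final TGF-beta, 18 h incubation at 37 degrees C, GFP fluorescence quantified per cell by imaging cytometry.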
IL-1B inflam inh = inflammasome signaling inhibition, IL-1 beta readout; THP-1 LPS/ATP IL-1B secretion, AlphaLISA, 16 h; active compounds read low; activity change, % at 57.5 µM; 360,000 tested, 4.7% active; AID 743279; in the data active means activity change below about -50%; inconclusive means mostly about -30% to -49%; further: on the % scale 0 is the no-effect control and ±100 the full control effect
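THP-1 cells pretreated 1 hr with compounds (up to 57.5 uM final), then stimulated with LPS (250 ng/mL final) plus ATP (1.25 mM final); secreted IL-1B measured by AlphaLISA after 16 hr, decreased signal indicating inhibition.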
Active calls of the source: *; u = inconclusive; x = no result given; [ ] = another dose, or the depositor's remark. Unless noted, the call rests on the fitted dose curve; in most records, active means well fitted curve in the direction sought with a large enough effect; inconclusive means small, poorly fitted or top-dose-only effect, or another doubt; inactive means no such curve, though single readings can be large; an effect the other way counts as inactive or inconclusive.

SMILES | HT1080 IDH1KD tx | HepG2 viability | HT1080NT lethal | Giardia kill | TGFb inhibitor | IL-1B inflam inh
CN(C)CCC(C(=O)c1ccccc1)c1ccncc1 (stereo not given) | 13.8% | -6.3% | 18.0% | 4.8 | 2.8% | -10.5
Cc1ccc(-c2nc(NC(=O)c3nn(C)cc3[N+](=O)[O-])sc2C)cc1 | 11.6µM* | -125.0% | 5.8µM* | u | u | -111.1*
c1ccc2c(c1)[nH]c1c(N3CCC4(CC3)OCCO4)ncnc12 | u | -5.5% | -27.7% | -7.3 | u | -12.4
O=C(CSc1cccc[n+]1[O-])c1ccc(Cl)s1 | u | -20.2% | u | -12.9 | 3.7% | -7.7
CC(=O)Nc1ccc(-c2csc(N/N=C(/C)c3ccccc3)n2)cc1 | -7.6% | -4.6% | -22.6% | u | -1.7% | -70.4*
C[C@@H](C(=O)Nc1ccc2ccccc2c1)[C@@H]1C[C@@]1(C)[C@@H](NC(=O)c1cnccn1)c1ccccc1 | -29.8% | -20.9% | -21.8% | -4.7 | -11.7% | -7.7
COc1ccc2[nH]c3c(c2c1)CCN1C(=O)C(CC(=O)NCC24CC5CC(CC(C5)C2)C4)C[C@H](C(=O)N2CCCCC2)[C@@]31C (stereo not given in full) | 9.0% | -0.1% | 2.2% | -0.5 | u | -64.2*
CCOc1ccc(NC(=O)CN(C)C(=O)C2CCN(C(=O)c3ccc(Cl)cc3)CC2)cc1OCC | -5.6% | -11.2% | -0.3% | 22.3 | -1.4% | -51.0*
Cn1c(CCC(N)=O)nnc1SCC(=O)Nc1cc(S(=O)(=O)N2CCCC2)ccc1Cl | 2.2% | -1.4% | -3.9% | -24.1 | 0.0% | 2.2
OCCNc1nc(Nc2ccc(O)cc2)nc2ccccc12 | 5.2% | 4.4% | 13.5% | 14.8 | u | x
O=C(Nc1ccccc1C(=O)NCc1ccco1)Nc1cccc2ccccc12 | u | -0.1% | u | 6.7 | 2.7% | u
O=C(NCCSc1ccccc1)c1ccccc1 | 12.8% | -9.7% | 8.5% | -1.2 | -1.8% | -17.4
Cc1nn(-c2ccccc2)c(C)c1/C=N/NC(=O)c1cc(C(C)(C)C)[nH]n1 | -8.9% | -8.1% | -6.0% | 0.9 | -9.7% | -26.1
COc1ccc(C(N)c2csc(Nc3cc(Oc4ccccc4)ncn3)n2)cc1 (stereo not given) | u | -96.1% | u | x | u | -84.9*
COc1cc(-c2cc3nc(NCCc4ccc(S(N)(=O)=O)cc4)ccn3n2)cc(OC)c1OC | -20.5% | -20.4% | -18.1% | x | 7.7% | -50.0*
Cc1ccc(OCCCN2CCC(C(O)(c3ccccc3)c3ccccc3)CC2)cc1 | 18.4µM* | x | u | x | x | -51.7*
Cc1cc(N)n2nc(-c3ccccc3)cc2n1 | u | -68.7% | u | u | 13.6% | -71.8*
COCCNc1nc(-c2cc(F)ccc2C)c2sc(-c3ccccc3)cc2n1 | -17.4% | -28.9% | -16.2% | x | -1.1% | -81.9*
Cn1nc(-c2ccccc2)cc1NC(=O)Nc1ccc(C(C)(C)C)cc1 | -17.9% | -108.5% | -1.6% | 40.1 | u | -54.4*
CCOC(=O)Cc1csc(NC(=O)Cn2c(=O)oc3ccccc32)n1 | -4.6% | -2.0% | -5.9% | -5.9 | 1.5% | -83.8*
COC(=O)[C@@]12C[C@@H](CC(=O)NCCC(C)C)C(=O)N(CCc3ccc(OC)c(OC)c3)C1=CCC(C)(C)C2 | -26.7% | x | -14.5% | x | x | x
CC(NC(=O)C1CCN(Cc2ccccc2)CC1)c1cccc2ccccc12 (stereo not given) | u | -26.8% | u | x | 21.2% | -18.6
Cc1ccc(OCC(=O)NNC(=O)c2cc3ccccc3o2)cc1 | -3.4% | -1.5% | 1.0% | -9.6 | 7.4% | 21.0
O=C(c1ccccc1Cl)N1CCNCC1 | 11.3% | 0.0% | 5.9% | 4.2 | -20.2% | 6.5
Cc1cc(O)cc(O)c1/C=N/NC(=O)c1ccc2c(c1)OCCO2 | 13µM* | -17.5% | u | x | -1.1% | 117.4
SMILES | HT1080 IDH1KD tx | HepG2 viability | HT1080NT lethal | Giardia kill | TGFb inhibitor | IL-1B inflam inh
COc1ccc(Nc2c3c(nc4ccccc24)CCC3)cc1 | u | -46.9% | 23.1µM* | 33.1 | 11.2µM* | x
CCOc1ccccc1C1C(C#N)=C(N)Oc2cc(C)n(C)c(=O)c21 (stereo not given) | 2.1% | -13.4% | 14.1% | -4.3 | 0.0% | -4.1
Cc1ccc(S(=O)(=O)N/N=C\c2ccc([N+](=O)[O-])o2)cc1 | -27.3% | -18.9% | 4.0% | -4.6 | -10.5% | -60.4*
CCOC(=O)C(C(=O)OCC)C1OC(=O)c2cc3c(cc21)C(=O)OC3C(C(=O)OCC)C(=O)OCC (stereo not given) | u | -22.8% | u | -3.0 | -34.3% | -97.7*
CCOC(=O)C1=C(N)Oc2cc(O)ccc2C1c1ccc(C)cc1 (stereo not given) | 20.6µM* | -54.8% | u | -19.4 | u | -71.9*
COc1ccc2ccccc2c1CNCc1ccc(C)cc1 | u | -39.4% | u | -6.7 | u | -91.7*
CC(C)OC(=O)c1cc(NC(=S)Nc2ccc([N+](=O)[O-])cc2)cc(C(=O)OC(C)C)c1 | 20.6µM* | -10.9% | u | -5.9 | -6.1% | -101.5*
COc1cc(CNCc2ccccn2)ccc1OCc1cccc(Cl)c1 | -17.8%[9.24 µM] | -28.0% | u | 8.7 | 9.1% | -79.6*
Cc1ccc(S(=O)(=O)N2CCOCC2)cc1NC(=O)COC(=O)c1cncc(Br)c1 | -1.0% | -2.0% | -0.7% | -15.3 | -13.8% | -16.8
Cc1ccc(C2=NN=C(NC(=O)C(F)(F)F)SC2)cc1 | -10.1% | -2.8% | -29.6% | u | 0.0% | -81.9*
COc1ccc(Nc2c3c(nc4ccccc24)CCCC3)cc1OC | u | -12.0% | u | 28.8 | u | -17.9
CC(=O)Nc1ccc(S(=O)(=O)NNC(=O)C(=O)NNc2ccccn2)cc1 | 21.1% | 2.1% | -1.2% | -25.2 | 5.6% | 15.2
CCc1ccc(C(C)NC(=O)C2(C)CC2(Br)Br)cc1 (stereo not given) | -13.6% | -22.6% | -0.4% | -2.4 | 2.9% | -60.7*
CCCOc1ccc(-c2nc(C#N)c(N3CCN(CC)CC3)o2)cc1 | -0.8% | -0.4% | -7.9% | 8.5 | 4.9% | -60.1*
Cc1ccc(-n2[nH]c(C)c(C=Nc3cc(C)ccn3)c2=O)cc1 | 23.1µM* | -76.5% | 10.3µM* | -11.1 | -4.0% | 0.0
CC(=O)C1=CCC(c2ccccc2)N(Cc2ccccc2)C1 (stereo not given) | u | x | u | x | x | -111.7*
CCN(Cc1cnn(C)c1)Cc1nc(C2(c3ccc(C)cc3)CCCC2)no1 | -1.7% | -24.1% | -3.0% | 6.9 | -15.6% | 1.7
COc1ccc(NC(=O)NCCCCc2ccccc2)c(OC)c1 | 7.7% | -0.6% | 12.3% | 5.0 | -4.5% | 5.6
COc1cccc(SCC(=O)N2CCN(c3ccccc3)CC2)c1 | 12.7% | -2.7% | 14.2% | -4.6 | -2.0% | -12.9

Source: PubChem
